Experimental data as given in PubChem BioAssay AID894 (National Center for Advancing Translational Sciences (NCATS), 2007).
Where “and” joins values, the source holds several entries; their conditions need not be identical. Equal values may be shown once. Among all 150,000 compounds or so, about 6,500 (4.3%) were called active. Another 12% or so got no clear call; they are omitted. This is one part of a sample in which actives are shown more often than they occur. Where a structure was tested more than once in an assay, its records may differ in their call. Unmarked numbers belong to inactive results. Calls follow the shape of the dose curve; as a rule, active = well fitted inhibition curve with a large enough effect (not every such curve was filed as active); inconclusive = small, poorly fitted or top-dose-only effect, or another doubt; inactive = no such curve, though single readings can be large or run the other way.

target: 15-hydroxyprostaglandin dehydrogenase [NAD(+)] (Homo sapiens) (UniProt P15428); test: qHTS Assay for Inhibitors of HPGD (15-Hydroxyprostaglandin Dehydrogenase); settings: purified HPGD, NADH fluorescence kinetic, PGE2 substrate; activity change, negative = inhibition: active compounds read low
Sequence (P15428 whole entry, looked up): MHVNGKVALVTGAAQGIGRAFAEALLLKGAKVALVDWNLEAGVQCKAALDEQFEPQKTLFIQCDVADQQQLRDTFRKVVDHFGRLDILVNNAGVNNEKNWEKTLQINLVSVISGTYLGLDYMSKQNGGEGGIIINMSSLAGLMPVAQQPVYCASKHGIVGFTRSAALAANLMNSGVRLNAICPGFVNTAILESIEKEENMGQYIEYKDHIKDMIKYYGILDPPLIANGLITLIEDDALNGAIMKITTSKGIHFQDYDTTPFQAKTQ
Method in brief: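 20 nM HPGD preincubated 15 min at room temperature with compound in 50 mM Tris-HCl pH 8, 0.01% Tween 20. Started with 1 mM NAD+ and 30 uM prostaglandin E2; NADH fluorescence (360/450 nm) read 5 times over 30-s intervals, last minus first.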
% is scaled to controls: 0 for no effect and ±100 for the full control effect; potency is read from the fitted curve at half-maximal effect.

SMILES | activity change, negative = inhibition | Potency
CCc1nnc(NC(=O)c2cccs2)s1 | -9.46% | 
CC(=O)[C@H](C(c1ccccc1)N1CCOCC1)N1CCOCC1 (some centres not stated) | -6.44% | 
COc1ccc(-c2nc(-c3ccccc3)oc2Nc2ccc3ccccc3c2)cc1 | -1.48% | 
COc1ccc(C(=O)COC(=O)c2ccc3ccccc3n2)cc1 | -15.3% | 
CCc1c(C)n([O-])c2c([n+]1=O)CCCCC2 | -4.11% | 
COc1ccc(-c2oc3cc(OC)ccc3c2C(=O)c2ccc(C#N)cc2)cc1 | -8.41% | 
Cc1ccccc1N/C(SCc1ccc(Cl)cc1)=C(/C#N)C(N)=O | -18.2% | 
COc1ccc(COC(=O)N/N=C(\C)CC(=O)Nc2ccc(Cl)cc2)cc1 | -4.69% | 
Cc1cccc(C)c1NC(=O)CSc1nnc(-c2ccccc2)n1Cc1ccc2c(c1)OCO2 | -8.72% | 
COc1cc(NC(=O)c2cc([N+](=O)[O-])ccc2Br)ccc1NC(=O)c1ccco1 | -20.2% | 
CCc1c(C)[nH]c(=S)c(C#N)c1C |  | 35.5 µM (active)
COc1ccc(C(=O)NNC(=S)NC(=O)c2ccccc2[N+](=O)[O-])cc1 | -1.33% | 
CCOc1ccc(C(=O)Nc2nccs2)cc1[N+](=O)[O-] | -16.3% | 
COC(=O)C1=NNC2(c3ccc(C)cc3)C(=O)N(c3cccc(C)c3C)C(=O)C12 (configuration not stated) | -7.55% | 
CN(C)c1ccc(/C=N/N(Cc2ccccc2)c2ccccc2)cc1 | -11.9% | 
N#Cc1ccccc1-n1c(N)c(C(=O)N2CCCC2)sc1=S |  | 25.1 µM (active)
COc1cccc(C(=O)NNC(=O)c2ccccc2Br)c1 | -0.052% | 
CCOc1ccc2cc(C#N)c(SCC(=O)OC)nc2c1 | -15% | 
COCCNC(=O)COc1ccccc1C | -18.6% | 
CC/C=C\C/C=C\C/C=C\C/C=C\C/C=C\C/C=C\CCC(=O)NCCc1ccc(O)c(O)c1 | -14.7% | 
C=C(C(C)=O)C(O)c1cccs1 (configuration not stated) | -6.13% | 
Cc1nc(SCC(=O)c2ccccc2)c([N+](=O)[O-])[nH]1 | -5.29% | 
COc1ccc(CNC(=O)CCCn2nc(C)c([N+](=O)[O-])c2C)cc1 | -13.5% | 
N#C/C(=C(\O)CCl)c1nnc2n1CCCCC2 | 1.76% | 

SMILES | activity change, negative = inhibition | Potency
CCOC(=O)C1CCN(c2ccc(C(=O)O)cc2[N+](=O)[O-])CC1 | -3.84% | 
COC(=O)c1cc(C(=O)CSc2nc(C)cc(C)n2)ccc1O |  | 17.8 µM (active)
O=C(O)c1cc(Cl)c(Cl)cc1C(=O)Nc1cccc2ncccc12 | -16.7% | 
Cc1ccc(S(=O)(=O)c2ccc(Cl)cc2)cc1S(=O)(=O)NC(C(=O)O)C(C)C (configuration not stated) | -5.59% | 
O=c1onc(-c2cccs2)n1Cc1ccccc1 | -5.59% | 
CNC(=O)c1csc(-c2ccccc2)n1 | -8.99% | 
COc1ccccc1-n1cnc2cc(C(=O)NCC3CCCO3)ccc21 (configuration not stated) |  | 12.6 µM (active)
CCc1cccc(NC(=O)CCC(=O)O)c1 | 6.1% | 
C(=N/Nc1cc(N2CCOCC2)nc(N2CCOCC2)n1)/c1ccccc1 | -6.61% | 
c1ccc(COc2nsnc2N2CCOCC2)cc1 | -17.1% | 
CCCCCC(O)c1cccc(OCc2ccc3ccccc3n2)c1 (configuration not stated) | -26.2% and -5.68% | 14.1 µM (active)
Cc1cc(C)n(CC(O)CN(c2ccccc2)S(=O)(=O)c2ccc3ccccc3c2)n1 (configuration not stated) | -6.52% | 
COc1cc(SC)ccc1C(=O)NCCOc1ccccc1Cl | -18.8% | 
CCCCNC(=O)c1ccccc1NC(=O)c1ccccc1N(C)S(C)(=O)=O |  | 25.1 µM (active)
N#Cc1ccccc1NC(=O)COc1c(Br)cc(Br)c2cccnc12 | -10% | 
COC(C(=O)Nc1ccc(C(C)=O)cc1)c1ccccc1 (configuration not stated) | -9.31% | 
COc1ccc(N2C(=O)C(O)C2c2ccc(C)cc2)cc1 (configuration not stated) | -14.1% | 
CCC(CC)c1nnc(NC(=O)/C=C/c2ccco2)s1 | -29.6% | 
Cc1ccc(C(=O)N2CCCCCC2)cc1Br |  | 5.01 µM (active)
O=c1ccn(Cc2ccccc2Cl)cc1 | 0.459% | 
Cc1sc2nc(CSCC(=O)Nc3c(Cl)cccc3Cl)[nH]c(=O)c2c1C | -14% | 
Cc1ccc2c(c1)N(C(=O)CCC(=O)N1CCc3ccccc3C1)CCO2 |  | 14.1 µM (active)
CCOC(=O)CSc1nnc(-c2ccncc2)o1 | -12.2% | 
O=C(NCc1ccco1)c1sc2cccc(F)c2c1Cl |  | 3.98 µM (active)

SMILES | activity change, negative = inhibition | Potency
COc1ccccc1-c1cc(C(=O)N2CCCCC2)no1 |  | 3.55 µM (active)
CCC(C)(C(=O)NC1CCCCC1)N(C)C(=O)c1ccc2c(c1)OCO2 (configuration not stated) | -0.912% | 
O=C(Nc1cccc(C(=O)N2CCCC2)c1)c1ccccc1 | -13.5% | 
O=C(COC(=O)Cc1ccc(F)cc1)Nc1cc(S(=O)(=O)N2CCOCC2)ccc1N1CCCC1 | -3.83% | 
Cc1cc(C)cc(NC(=S)NCc2ccc(F)cc2)c1 | -19.9% | 
O=c1c2c(ncn1Cc1ccccc1)nc1n2CCC1 | -17.9% | 
COc1ccc(Cn2nnc3c(=O)[nH]c(C4CCN(C(=O)c5ccccc5Cl)CC4)nc32)cc1 |  | 7.94 µM (active)
CCOc1ccccc1C(=O)NCc1ccco1 |  | 22.4 µM (active)
Cc1ccc(C)c(NC(CC(=O)c2ccccc2)C(=O)OCC(=O)c2cccs2)c1 (configuration not stated) | -4.17% | 
CSc1ccc(CCNC(=O)C2CCN(c3nnc(-n4cccc4)s3)CC2)cc1 | 2.14% | 
CC(C)=C1C2CCC1C1C(=O)N(NC(=O)c3ccco3)C(=O)C21 (configuration not stated) | -7.1% | 
S=c1[nH]nc(SCc2ccccc2Cl)c2[nH]cnc12 |  | 1.26 µM (active)
O=C(NCCN1CCOCC1)c1cc(Sc2cccc(Cl)c2)nc2ccccc12 | -1.7% | 
O=C(O)C1CC=CCC1C(=O)Nc1ccccc1C(=O)N1CCN(c2ccccc2)CC1 (configuration not stated) | -1.15% | 
CCOC(=O)c1nnn(-c2nc(OC)nc(N(C)C)n2)c1-c1ccccc1 | -1.76% | 
Cc1ccc(C(=O)Nc2c(C#N)c(C)c(C)n2Cc2ccccc2)cc1 | -7.72% | 
CC(C)=C(NC(=O)c1ccccc1)C(=O)N/N=C(\C)c1ccccc1O | -7.72% | 
CCOCC(=O)Nc1cc(OC)c(Cl)cc1OC | -3.42% | 
CCN(CC)c1ccc2oc(=O)c(C)nc2c1 | -16.7% | 
Cc1ccc(NC(=O)c2oc(=O)c3ccccc3c2-c2ccccc2)c(C)c1 | -2.46% | 
O=C(CSCc1c(F)cccc1Cl)NCC1CCCO1 (configuration not stated) |  | 14.1 µM (active)
CCCCOC(=O)Cn1c(=N)n(CCN(CC)CC)c2ccccc21 | -7.8% | 
Cn1c(CO)cnc1SCc1ccccc1 | 1.72% | 
CC1(C)CC(=O)C(N=Nc2ccc(S(=O)(=O)N3CCCCCC3)cc2)=C(O)C1 |  | 25.1 µM (active)

SMILES | activity change, negative = inhibition | Potency
Cc1cn(C2OC[C@@H](O)[C@@H]2CO)c(=O)[nH]c1=O (some centres not stated) | -7.64% | 
O=C(CSc1nc2ccc([N+](=O)[O-])cc2[nH]1)c1ccc(Cl)cc1 | -4.65% | 
Cc1c(NC(=O)CCCOc2ccccc2)cccc1[N+](=O)[O-] | -12.9% | 
CC(=O)Nc1cccc(/C(C)=N/NC(=O)c2c(-c3ccccc3Cl)noc2C)c1 | -6.16% | 
COc1cc(OC)cc(-c2nc3ccccc3c(=O)n2NC(=O)c2cccnc2Cl)c1 | -8.81% | 
O=C1c2ccccc2C(O)N1Cc1ccccc1Cl (configuration not stated) |  | 12.6 µM (active)
CCN(CC)S(=O)(=O)c1cccc(-c2n[nH]c(=S)n2/N=C/c2ccc(C(=O)OC)cc2)c1 |  | 6.31 µM (active)
Cc1ccc(NC(=S)NC(=O)/C=C/c2ccc(Cl)cc2)cc1 | -18.9% | 
Cc1ccc(-c2csc3nnc(SCC(=O)NCc4ccco4)n23)cc1 | -10.8% | 
CC(C)(C)c1ccc(C(=O)CSc2ncn[nH]2)cc1 |  | 25.1 µM (active)
CCn1c(=O)cc(SCC(=O)NCc2ccc3c(c2)OCO3)c2ccccc21 | -4.58% | 
Cc1nnc(-c2ccc(Oc3ccc(C)c(C)c3)c([N+](=O)[O-])c2)o1 |  | 10 µM (active)
NC(=O)Nc1ccccc1C(=O)NCCc1ccccc1 | -3.92% | 
Cc1[nH]n(-c2cccc(Cl)c2)c(=O)c1/C=N/n1c(C)nc2ccccc2c1=O | -20.7% | 
Cc1ccccc1OCC(=O)Nc1nc(C)c(C(=O)N(C)C)s1 | -1.51% | 
CCn1nc(C)c(/C=N/NC(=O)Cc2ccc(Cl)cc2)c1C | -9.17% | 
O=C(COC(=O)c1ccc(Cl)nc1)NCc1ccc2c(c1)OCO2 | -9.81% | 
c1ccc(-c2nnc3n2NC(c2ccc4c(c2)OCO4)S3)cc1 (configuration not stated) |  | 14.1 µM (active)
COc1ccc(O[C@H]2C=C[C@@H](c3ccccc3)O[C@@H]2CO/N=C/C[C@@H]2C=C[C@H](OC(C)=O)[C@@H](COC(C)=O)O2)cc1 | -8.59% | 
O=C(O)c1ccc2c(c1)C(=O)N(NC(=O)c1ccc(O)cc1)C2=O | -11% | 
CCC(C)NC(=O)c1cc(Cl)ccc1OC (configuration not stated) | -11.4% | 
CCC(C)(C)C1CCC(=NNC(=O)c2ccc(Br)o2)CC1 (configuration not stated) | -9.21% | 
CC(C)(C)NC(=O)C(=O)NCc1ccncc1 | -2.72% | 
CCOC(=O)N1CCN(C(=O)C2CCN(Cc3ccc(OC)cc3OC)CC2)CC1 | -11.3% | 
